Several values for one entry are separate records, joined by “and”; a condition that tells them apart may be missing. Identical values can stand only once. Activity calls are given as the source filed them.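 The calls were made as follows: active = mean z-score across replicates of 1.96 or higher in either the MELAS or the Rieske mutant cell line; inactive = the rest.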
Also: test concentration not given here.

The nature of one assay: viability loss with induced miR-34 in A549 – imaging, A549 dox-inducible miR-34, nuclei and caspase counts, primary screen (AID 1347080). Particulars: A549 miR-34 inducible, Hoechst nuclei count, 48 h; measured here: total cells with miR-34 induction; stronger effect = lower value.
`CCOc1ccccc1-n1c(C(C)N2CCN(C(=O)COc3ccc(Cl)cc3)CC2)nc2ccccc2c1=O` (centres undefined) yielded a cell count of 5130.
Take `CN[C@@H]1C[C@H]2O[C@@](C)([C@@H]1OC)n1c3ccccc3c3c4c(c5c6ccccc6n2c5c31)C(=O)NC4`: the cell count amounted to 874.
As to `CC1=C2C[C@H]3[C@@H](CC=C4C[C@@H](O)CC[C@@]43C)[C@@H]2CC[C@]12O[C@@H]1C[C@H](C)CN[C@H]1[C@H]2C`, the cell count came out at 4470.
Still for that read-out and setting: under `CN1[C@@H]2CC(O)C[C@H]1[C@@H]1O[C@@H]12` (some centres undefined) stands 8400 and 9480; under `C[C@]12Cc3cn[nH]c3C[C@@H]1CC[C@@H]1[C@@H]2CC[C@@]2(C)[C@H]1CC[C@]2(C)O`, 8690; under `O=S(=O)(F)Cc1ccccc1`, 9940.
Same read-out and setting: under `CC(=O)Nc1ccc(OC[C@](C)(O)C(=O)Nc2ccc([N+](=O)[O-])c(C(F)(F)F)c2)cc1` stands 7800; under `COc1ccc(N(C(=O)Oc2c(C)cccc2C)c2ccnc(Nc3ccc(N4CCN(C)CC4)cc3)n2)c(OC)c1`, 5990.
The compound `CC(C)(C)c1cc(C=C(C#N)C#N)cc(Br)c1O` returned a cell count of 7700.

The assay is the same for the next values; noted with them: A549 miR-34 inducible, Hoechst nuclei count, 48 h; measured here: total cells without miR-34 induction.
For the compound `CCOc1ccccc1-n1c(C(C)N2CCN(C(=O)COc3ccc(Cl)cc3)CC2)nc2ccccc2c1=O` (centres undefined), the cell count amounted to 6610.
For `CN[C@@H]1C[C@H]2O[C@@](C)([C@@H]1OC)n1c3ccccc3c3c4c(c5c6ccccc6n2c5c31)C(=O)NC4`, the cell count worked out at 732.
`CC1=C2C[C@H]3[C@@H](CC=C4C[C@@H](O)CC[C@@]43C)[C@@H]2CC[C@]12O[C@@H]1C[C@H](C)CN[C@H]1[C@H]2C` yielded a cell count of 4900.
The same measure, in the same setting: the same measure for `CN1[C@@H]2CC(O)C[C@H]1[C@@H]1O[C@@H]12` (some centres undefined): 9240 and 10200; for `C[C@]12Cc3cn[nH]c3C[C@@H]1CC[C@@H]1[C@@H]2CC[C@@]2(C)[C@H]1CC[C@]2(C)O`: 9800; for `O=S(=O)(F)Cc1ccccc1`: 10800.
Still for that read-out and setting: under `CC(=O)Nc1ccc(OC[C@](C)(O)C(=O)Nc2ccc([N+](=O)[O-])c(C(F)(F)F)c2)cc1` stands 8100.
`COc1ccc(N(C(=O)Oc2c(C)cccc2C)c2ccnc(Nc3ccc(N4CCN(C)CC4)cc3)n2)c(OC)c1`: the cell count turned out to be 7250.
Same read-out and setting: the same measure for `CC(C)(C)c1cc(C=C(C#N)C#N)cc(Br)c1O`: 8690.

The next assay can be described thus: MELAS cybrid and Rieske KO viability enhancers – cell-based, MELAS cybrids, Rieske KO mouse fibroblasts, CellTiter-Glo, primary screen (AID 1508586).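 Also: z relative to plate mean and SD of compound and empty wells.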 Particulars: MELAS cybrid survival, low glucose, CellTiter-Glo 48 h; stronger effect = higher value.
As for `C[C@@H]1O[C@@H](O[C@@H]2C=C3CC[C@@H]4[C@H](CC[C@]5(C)[C@@H](c6ccc(=O)oc6)CC[C@]45O)[C@@]3(C)CC2)[C@H](O)[C@H](O)[C@H]1O`, the z-score was 1.14 (inactive).
On the same count and under the same terms, under `CCOc1ccccc1-n1c(C(C)N2CCN(C(=O)COc3ccc(Cl)cc3)CC2)nc2ccccc2c1=O` (centres undefined) stands 1.76 (inactive); under `CN1[C@@H]2CC(O)C[C@H]1[C@@H]1O[C@@H]12` (some centres undefined), -0.234 (inactive) and -0.344 (inactive).
The same measure, in the same setting: under `C[C@]12Cc3cn[nH]c3C[C@@H]1CC[C@@H]1[C@@H]2CC[C@@]2(C)[C@H]1CC[C@]2(C)O` stands 0.697 (inactive) and -0.417 (inactive); under `O=S(=O)(F)Cc1ccccc1`, -0.358 (inactive).
The same measure, in the same setting: under `CC(=O)Nc1ccc(OC[C@](C)(O)C(=O)Nc2ccc([N+](=O)[O-])c(C(F)(F)F)c2)cc1` stands -0.592 (inactive).
`COc1ccc(N(C(=O)Oc2c(C)cccc2C)c2ccnc(Nc3ccc(N4CCN(C)CC4)cc3)n2)c(OC)c1`: the z-score was 0.0994 (inactive).
On the same count and under the same terms, under `CC(C)(C)c1cc(C=C(C#N)C#N)cc(Br)c1O` stands -0.608 (inactive).

Staying with this assay, now noted: Rieske KO mouse fibroblast survival, low glucose, CellTiter-Glo 72 h.
As to `C[C@@H]1O[C@@H](O[C@@H]2C=C3CC[C@@H]4[C@H](CC[C@]5(C)[C@@H](c6ccc(=O)oc6)CC[C@]45O)[C@@]3(C)CC2)[C@H](O)[C@H](O)[C@H]1O`, the z-score was -0.344.
For `CCOc1ccccc1-n1c(C(C)N2CCN(C(=O)COc3ccc(Cl)cc3)CC2)nc2ccccc2c1=O` (centres undefined), the z-score was 1.03.
In the case of `CN1[C@@H]2CC(O)C[C@H]1[C@@H]1O[C@@H]12` (some centres undefined), the z-score is -0.606 and 0.658.
The same measure, in the same setting: under `C[C@]12Cc3cn[nH]c3C[C@@H]1CC[C@@H]1[C@@H]2CC[C@@]2(C)[C@H]1CC[C@]2(C)O` stands -0.0861 and -1.23; under `O=S(=O)(F)Cc1ccccc1`, 0.553.
With `CC(=O)Nc1ccc(OC[C@](C)(O)C(=O)Nc2ccc([N+](=O)[O-])c(C(F)(F)F)c2)cc1`, the z-score is 0.733.
Regarding `COc1ccc(N(C(=O)Oc2c(C)cccc2C)c2ccnc(Nc3ccc(N4CCN(C)CC4)cc3)n2)c(OC)c1`, the z-score was -1.32.
Same read-out and setting: under `CC(C)(C)c1cc(C=C(C#N)C#N)cc(Br)c1O` stands -0.108.

Source of the values: PubChem BioAssay.
